Records with an inconclusive call do not appear. Activity calls are given as the source filed them. Calls come from the whole dose curve; as a rule, active = well fitted inhibition curve with a large enough effect; inconclusive = small, poorly fitted or top-dose-only effect; inactive = flat fitted curve, though single readings scatter.
Legend:
KB-3-1 = assay: Cytotoxic Profiling of Annotated Libraries Using Quantitative High-Throughput Screening (AID 1296008); conditions: Five cell lines viability, CellTiter-Glo ATP luminescence, 48-72 h; max response: stronger effect = lower value; for max response: % is set by controls: 0 for no effect and ±100 for the full control effect
How it was run: (§1)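 Cells exposed to compounds for 48 or 72 hr at 37 degrees Celsius. Viability read as ATP-coupled luminescence with CellTiter-Glo after 10 min at room temperature.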

NIH3T3 [1] = assay: as above; conditions: Five cell lines viability, CellTiter-Glo ATP luminescence, 48-72 h; max response: stronger effect = lower value
How it was run: as §1

HEK293T = assay: qHTS assay to identify novel small-molecules to repurpose for Merkel cell carcinoma treatment (AID 1296009); conditions: MCC and control cell lines, CellTiter-Glo viability, 72 h; at 44.8 µM (top of the series) unless noted
How it was run: (§2)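 CellTiter-Glo luminescence after 72 hr compound exposure at 37 degree celsius gave cell viability. Libraries NPC and MIPE were run as 8- and 11-point dose responses; RLUs normalized to DMSO (negative) and no-cell (cytotoxicity) controls.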

NIH3T3 [2] = assay: as above; conditions: MCC and control cell lines, CellTiter-Glo viability, 72 h; at 44.8 µM (top of the series) unless noted
How it was run: as §2

HACAT = assay: as above; conditions: MCC and control cell lines, CellTiter-Glo viability, 72 h; at 44.8 µM (top of the series) unless noted
How it was run: as §2

CRL-7250 = normal cell line; assay: as above; conditions: MCC and control cell lines, CellTiter-Glo viability, 72 h; at 44.8 µM (top of the series) unless noted
How it was run: as §2

Measured: max response
Note: nearly all actives have a fitted effect of over 60% in size.

CC(N)Cc1c[nH]c2ccccc12 (centres undefined)
inactive: KB-3-1 | NIH3T3 [1] | HEK293T | NIH3T3 [2]

COc1cc(C(=O)O[C@H]2[C@@H]3C=CO[C@@H](O[C@@H]4O[C@H](CO)[C@@H](O)[C@H](O)[C@H]4O)[C@@H]3[C@@]3(CO)O[C@@H]23)ccc1O
inactive: KB-3-1 | NIH3T3 [1] | HACAT inactive [at 17.4 µM] | NIH3T3 [2] inactive [at 17.4 µM]

C=C(CO)C(=O)O[C@H]1C/C(C)=C/CC/C(CO)=C/[C@H]2OC(=O)C(=C)[C@H]12
inactive: KB-3-1 | NIH3T3 [1] | HACAT | NIH3T3 [2]

C/C=C(\C)C(=O)OC1C(C)OC(OC2C(C)OC(OC3CCC4(C)C(=CCC5C4CCC4(C)C(C(C)OC6OC(COC7OC(CO)C(O)C(O)C7O)C(O)C(O)C6O)CCC54O)C3)CC2OC)C(O)C1OC (centres undefined)
inactive: KB-3-1 0.359% | NIH3T3 [1] | HACAT inactive [at 9.27 µM] | NIH3T3 [2] inactive [at 9.27 µM]

CCC(C)(C#N)O[C@@H]1O[C@H](CO)[C@@H](O)[C@H](O)[C@H]1O (some centres undefined)
not listed: CRL-7250
inactive: all other assays above

CN(C)CCc1c[nH]c2ccc(CN3CCN(C)S3(=O)=O)cc12
inactive: KB-3-1 -6.8% | NIH3T3 [1] | HACAT | NIH3T3 [2]

C=CC(C)(C)c1[nH]c2cccc3c2c1C[C@@H]1[C@@H]3[C@@H](OC(C)=O)[C@H](C)CN1C
inactive: KB-3-1 4.47% | NIH3T3 [1] | HACAT | HEK293T | NIH3T3 [2]

CN1[C@@H]2CC[C@H]1CC(OC(=O)C1C=Nc3ccccc31)C2 (some centres undefined)
inactive: KB-3-1 7.85% | NIH3T3 [1] | NIH3T3 [2]

CN1CCCC1CCOC(c1cc2nccc(C(=O)O)c2[nH]1)c1ccccc1Cl (centres undefined)
inactive: KB-3-1 7.27% | NIH3T3 [1] | CRL-7250 | NIH3T3 [2]

CN1CCC[C@@H]1Cc1c[nH]c2ccc(Nc3ncccc3[N+](=O)[O-])cc12
inactive: KB-3-1 -5.99% | NIH3T3 [1] | CRL-7250 | NIH3T3 [2]

C/C=C(\C)C(=O)O[C@H]1[C@H](OC(C)=O)[C@]2(CO)[C@H](O)[C@H](O)[C@]3(C)C(=CCC4[C@@]5(C)CC[C@H](O[C@@H]6O[C@H](C(=O)O)[C@@H](O)[C@H](O[C@@H]7OC[C@H](O)[C@H](O[C@@H]8OC[C@H](O)[C@H](O)[C@H]8O)[C@H]7O)[C@H]6O[C@@H]6O[C@H](CO)[C@@H](O)[C@H](O)[C@H]6O)C(C)(C)C5CC[C@]43C)[C@@H]2CC1(C)C (some centres undefined)
inactive: KB-3-1 | NIH3T3 [1] | HEK293T inactive [at 9.27 µM] | NIH3T3 [2] inactive [at 9.27 µM]

C1=C2CCCN[C@H]2[C@@H]2C[C@H]1[C@H]1CCCCN1C2
inactive: KB-3-1 | NIH3T3 [1] | CRL-7250 | NIH3T3 [2]

CC1=CC2/C=C(\C)CCC(O)C3OC(C)(C)OC3CC(=O)OC23C(=O)NC(CC(C)C)C3C1C (centres undefined)
inactive: KB-3-1 | NIH3T3 [1] | HACAT inactive [at 17.4 µM] | NIH3T3 [2] inactive [at 17.4 µM]

CC(=O)OC1CC(O)C2(C)C(CC(OC(C)=O)C3(C)C2CCC2(C)C(c4ccoc4)C(=O)C4OC423)C1(C)C (centres undefined)
inactive: KB-3-1 8.18% | NIH3T3 [1] -1.6% | HEK293T inactive [at 17.4 µM]

CCN1C[C@]2(COC(=O)c3ccccc3N3C(=O)C[C@H](C)C3=O)CC[C@H](OC)[C@@]34[C@@H]5C[C@H]6[C@H](OC)[C@@H]5[C@](O)(C[C@@H]6OC)[C@](O)([C@@H](OC)[C@H]23)[C@@H]14
inactive: KB-3-1 | NIH3T3 [1] | NIH3T3 [2]

COC1CC(OC2CCC3(C)C(=CCC4C3CCC3(C)C(C(C)OC5OC(COC6OC(CO)C(O)C(O)C6O)C(O)C(O)C5O)CCC43O)C2)OC(C)C1OC1OC(C)C(O)C(OC)C1O (centres undefined)
inactive: KB-3-1 9.26% | NIH3T3 [1] | HACAT inactive [at 9.27 µM] | NIH3T3 [2] inactive [at 9.27 µM]

C=C[C@H]1[C@H](O[C@@H]2O[C@H](CO)[C@@H](O)[C@H](O)[C@H]2O)OC=C2C(=O)OCC[C@H]21
inactive: KB-3-1 | NIH3T3 [1] | HEK293T | NIH3T3 [2]

CC(=O)O[C@H]1C[C@@H](OC(C)=O)C(C)(C)C2C[C@@H](O)[C@]3(C)C(CC[C@@]4(C)[C@H](C5=CC(=O)OC5O)C[C@H]5O[C@]543)[C@]21C (some centres undefined)
inactive: KB-3-1 6.85% | NIH3T3 [1] | HEK293T inactive [at 17.4 µM] | NIH3T3 [2] inactive [at 17.4 µM]

CC(C)=C1CC[C@]23CO[C@H](C2)[C@@](O)(C(=O)O)CCC13 (some centres undefined)
inactive: KB-3-1 4.44% | NIH3T3 [1] 1.86% | HEK293T

CCCN1CCO[C@H]2c3cc(O)ccc3OC[C@@H]21
not listed: HACAT
inactive: all other assays above

— PubChem BioAssay (NCATS)
